# M18AAP inhibitor – blocks P. falciparum M18 aspartyl aminopeptidase. inhibition, % at 7.35 µM. recombinant PfM18AAP, H-Glu-NHMec fluorogenic cleavage. actives 1.2% (n = 290,000). AID 1822;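 active means inhibition above the campaign mean inhibition over all tested compounds plus 3 SD, cut at about 28% in these data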;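 further: 0% = plate median of test compound wells and 100% = 2 mM ZnCl2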
# ALR H2O2 inh – inhibitors of human sulfhydryl oxidase ALR. P55789. purified ALR, DTT oxidation, H2O2 HRP-luminol luminescence. inhibition, % (concentration not given with the values). actives 3.8% (n = 290,000);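 active means mean replicate inhibition above about 79%, with every replicate also reaching it, limit read from the data; inconclusive means only one of the two criteria met; inactive means mean below limit and not every replicate reaching it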
# Target sequence (P55789 whole entry, looked up): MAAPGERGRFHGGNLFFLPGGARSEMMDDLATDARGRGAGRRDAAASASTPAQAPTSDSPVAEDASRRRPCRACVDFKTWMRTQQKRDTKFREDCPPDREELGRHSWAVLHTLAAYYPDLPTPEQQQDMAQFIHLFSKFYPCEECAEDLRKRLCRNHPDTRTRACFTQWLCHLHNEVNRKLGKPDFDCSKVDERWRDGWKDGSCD
# PfGluPho inh – PfG6PD (Plasmodium falciparum) enzyme inhibition; AID 504690; inhibition, % at 20 µM; actives 0.78% (n = 350,000); PfGluPho enzyme, NADPH resazurin-diaphorase fluorescence;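 active means inhibition reaching at least a set limit at 20 µM in the primary screen, cut at about 59% in these data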;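 further: 0% = DMSO wells with substrate and 100% = DMSO wells lacking glucose-6-phosphate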
# PHOSPHO1 inh – PHOSPHO1 (human) inhibition | Q8TCT1 | recombinant PHOSPHO1, absorbance phosphatase assay | inhibition, % at 13.3 µM | actives 1.1% (n = 290,000) | AID 1565; in the data active means inhibition above about 60%
# Target sequence (Q8TCT1 whole entry, looked up): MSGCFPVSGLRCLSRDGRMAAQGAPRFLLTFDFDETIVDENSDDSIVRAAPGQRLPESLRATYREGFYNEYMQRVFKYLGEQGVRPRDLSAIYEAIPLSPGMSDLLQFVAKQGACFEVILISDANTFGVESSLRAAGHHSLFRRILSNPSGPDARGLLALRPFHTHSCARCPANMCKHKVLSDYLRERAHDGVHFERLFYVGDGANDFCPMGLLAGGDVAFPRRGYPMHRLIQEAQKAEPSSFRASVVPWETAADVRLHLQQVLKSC
# H9c2 protect – modulators protecting cardiomyocytes from myocardial damage; H9c2 cardiomyocytes, H2O2 injury protection, ATPLite, 2 h; protection from H2O2 cell death, % at 20 µM; actives 0.63% (n = 360,000); AID 588492;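 active means compounds giving at least 50% protection of heart cells from peroxide-induced death in the single-dose screen, raw or plate-pattern-corrected value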;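 further: 0% = DMSO wells with peroxide and 100% = DMSO wells without peroxide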
# Starred values were filed as active, the others as inactive; ? = inconclusive; . = no result given. Compounds with a hit are over-represented: about 5.6% of the library has one in this group of screens.
SMILES,M18AAP inhibitor,ALR H2O2 inh,PfGluPho inh,PHOSPHO1 inh,H9c2 protect
Cc1cccc(NC(=O)c2cc3ccccc3oc2=O)c1,-0.5,-14.1,-5.3,39.1,-13.5
COc1cccc(/C=N/Nc2snc(SC)c2C#N)c1O,9.0,85.8*,-3.8,-8.2,-19.5
COC(=O)c1sc2nc(C)cc(C)c2c1N,3.3,-18.8,7.4,51.8,-3.2
Nc1nnnn1/N=C/c1cc(Br)ccc1O,.,57.0,-16.4,.,1.9
COc1ccc(NC(=O)CN2CCOCC2)cc1,2.8,-4.9,7.4,15.5,0.7
Cc1ccc2nccc(C(=O)N3CCCC(Nc4ccc(C)c(C)c4)C3)c2c1 (configuration not stated),16.0,98.9*,-2.5,41.2,2.4
Cc1ccc(N=C2C(=O)Nc3ccccc32)cc1,0.7,46.6,11.3,51.3,6.0
COc1ccc2c(c1)c(=O)oc1c(C)c(OC(C)C(=O)N[C@@H](Cc3c[nH]c4ccc(O)cc34)C(=O)O)ccc12 (some centres not stated),8.1,16.6,10.3,18.2,-1.0
COc1ccc(Oc2nc(C)cc(C)c2S(C)(=O)=O)cc1,1.1,7.6,-3.5,36.6,-2.9
CC1CN=C(N(C(=O)Nc2ccccc2)C(C)c2ccccc2)S1 (configuration not stated),0.2,-3.8,6.3,15.9,0.8
CCC1CCCCN1C(=O)COC(=O)c1ccc(Br)o1 (configuration not stated),.,1.0,1.6,.,2.5
CCn1c(=O)[nH]c(=O)c2c(N)c(C(=O)c3ccccc3OC)sc21,-14.4,-0.1,-10.7,3.0,-4.0
COC(=O)c1ccccc1NC(=O)CSc1[nH]c(=O)cc(C)c1C#N,-4.4,-5.4,-13.4,20.8,4.6
Cc1c(NC(=O)COC(=O)COc2ccc(Nc3ccccc3)cc2)c(=O)n(-c2ccccc2)n1C,12.4,99.3*,29.2,19.9,-1.1
O=C(CCOc1cccc(Br)c1)Nc1ccc(F)c(S(=O)(=O)N2CCOCC2)c1,.,.,7.4,.,-15.6
CC(=O)c1cccc(OCc2cc(C(=O)N3CCC(N4CCCCC4)CC3)no2)c1,1.4,-23.1,-12.3,64.0*,-3.9
COCCNc1cnn(-c2ccccc2)c(=O)c1Cl,0.9,0.7,-13.4,30.2,-4.8
O=c1c(Cl)c(N2CCN(c3ccc(F)cc3)CC2)cnn1C12CC3CC(CC(C3)C1)C2,1.0,77.1*,-4.8,-16.0,-1.6
COc1ccc(S(=O)(=O)N2CCN(C(=O)c3cc4c(s3)CCC4)CC2)cc1,.,-4.3,17.8,.,-7.4
COc1cc(C(=O)NCC(c2ccco2)N2CCc3ccccc32)cc(OC)c1OC (configuration not stated),.,92.8*,0.0,.,-5.0
Cc1cccc(NCc2ccc(O)c3ncccc23)c1C,11.1,-18.1,40.9,48.8,43.0
Cc1cc(N(CCO)CCO)ccc1N=Nc1cc(F)ccc1F,3.6,99.2*,8.8,8.2,-6.6
CN(C)c1ccc(C(=S)N2CCCCCC2)cc1,2.0,98.3*,23.0,39.7,-5.9
C(=NN=C1c2ccccc2-c2ccccc21)c1ccc2c(c1)OCO2,.,.,5.9,.,-13.6
CCN(CC(=O)Nc1ccc(NC(C)=O)cc1)C(=O)CCCc1nc2ccccc2c(=O)[nH]1,.,2.6,5.9,.,10.9
SMILES,M18AAP inhibitor,ALR H2O2 inh,PfGluPho inh,PHOSPHO1 inh,H9c2 protect
CCOc1ccc(/C=N/Nc2nc(=O)[nH]nc2C)cc1OC,-0.7,-0.3,7.1,-33.9,0.3
CCOC(=O)c1sc(NC(=O)CCN2CCN(C)CC2)c(C(=O)OCC)c1C,7.8,10.3,-7.1,17.0,-9.9
CNC(=S)NNC(=O)c1sccc1OCc1cccc(C(F)(F)F)c1,5.2,-6.3,1.6,68.9*,-4.8
S=C(c1ccc(N2CCOCC2)cc1)N1CCCCC1,-3.2,86.7*,-2.0,-3.2,3.5
Cc1c(NC(=O)COC(=O)c2cc3c4ccccc4n(C)c3s2)c(=O)n(-c2ccccc2)n1C,3.5,-2.2,3.5,62.2*,-8.5
O=C(CSCc1ccc(C(=O)O)cc1)Nc1ccccc1,3.8,-8.2,-4.3,51.8,0.7
COc1ccc(CNC(=O)c2ccc(Cn3nc(C)c([N+](=O)[O-])c3C)o2)cc1,-4.0,-0.2,7.6,-3.4,86.8*
CN(C)c1ccc(/C=N/n2c(C3CCCCC3)n[nH]c2=S)cc1,-4.7,5.1,17.4,0.0,-8.3
CC(=O)N1CCN(C(=S)c2ccc(N(C)C)cc2)CC1,-20.9,98.3*,32.4,89.7*,-0.3
CCCCC(=O)NC(c1ccc(C(C)C)cc1)c1ccc2cccnc2c1O (configuration not stated),-0.4,2.2,-5.7,-7.3,51.1*
CN(C)c1ccc(C(=O)N2CCCC2)cc1,5.2,98.4*,-17.5,16.1,3.9
S=c1[nH]nc(CSc2nc3ccccc3s2)n1C1CCCCC1,-6.5,-0.9,29.7,96.2*,-3.3
COc1cccc2cc(-c3nnc(-c4ccccc4)o3)c(=O)oc12,-1.7,-3.7,3.0,-5.7,-7.4
Fc1ccc2nc(C(F)(F)F)cc(N3CCOCC3)c2c1,-0.8,-4.3,-6.6,24.8,3.6
COc1cc(C2NC(=O)C(C#N)=C(S)N2c2ccccc2)ccc1OC(C)C (configuration not stated),2.7,27.7,1.1,6.3,-6.7
O=C(N/N=C/c1cc(Cl)cc(Cl)c1O)c1ccncc1,8.0,0.9,-19.6,-23.1,50.5*
CCc1ccc([C@@H]2C[C@H]3[C@@H](CN2S(=O)(=O)c2ccc(C)cc2)C(=O)C[C@@H](c2ccccc2F)N3S(=O)(=O)c2ccc(C)cc2)cc1,.,.,12.0,.,-1.1
Cn1c(SCc2ccc(F)cc2Cl)nc2ccccc2c1=O,.,2.0,-2.7,.,-15.2
O=C1C=C(/C=C/c2ccccc2)C[C@@H](c2ccc3c(c2)OCO3)C1,.,-1.1,2.5,.,-5.1
CN(C)c1ccc(/C=N/n2c(-c3cccnc3)n[nH]c2=S)cc1,20.0,97.5*,38.3,12.0,0.0
CSc1sc(-c2ccnc(=S)[nH]2)c(-c2ccccc2)c1C#N,11.2,96.0*,-5.6,20.3,0.5
COC(=O)c1ccc(NC(=O)CN2CCN(c3ccccc3)CC2)cc1,-3.4,91.8*,2.9,18.3,-0.2
O=C(/C=C/[C@H]1O[C@@H](n2ccc(=O)[nH]c2=O)[C@H](O)[C@@H]1O)N1CCN(CCc2ccccc2)CC1,.,.,.,.,2.4
CC(C)C[C@H]1CNC(=S)N1CC1CCN(CCCC2CCCC2)CC1,.,.,3.8,.,-16.6
COC(=O)C1Sc2[nH]c(=O)sc2C2c3ccccc3OC(=O)C12 (configuration not stated),7.7,?,-11.3,21.6,18.6
C=CCn1c(-c2ccccn2)n[nH]c1=S,.,.,.,.,-1.5
